Compound activity from PubChem BioAssay.
PI5P4Ka inh: blocks human PI5P4K alpha kinase activity; P48426; PI5P4Kalpha enzyme, ADP-Glo luminescence, 60 min; active compounds read low; max response, %; 1.2% of 330,000 active; AID 652105; active = max response of -50% or lower; inconclusive = between -30% and -50%; inactive = -30% or higher; also: value at the top dose of about 77 µM
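Human PI5P4Kalpha with substrate in 0.038 M HEPES pH 7.4, 0.28 mM EGTA, 0.1% CHAPS, 5% DMSO; reaction started with 5 microM ATP (final), 60 min at room temperature. ADP formed read by ADP-Glo luminescence.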
Pol eta inh: DNA polymerase eta (human) inhibition | AID 588591 | Q9Y253 | recombinant Pol eta, fluorescent DNA replication assay | 1.2% of 390,000 active | Potency, µM (titrated, usually from 114 µM), most hits filed as inhibitors
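Pol eta at 10 nM preincubated with compounds 15 min at room temperature; reaction started with fluorescent substrate (50 nM final) and read kinetically at 0 and 10 min.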
Pol kappa inh: inhibitors of human DNA polymerase kappa; Q9UBT6; purified Pol kappa, fluorescent DNA synthesis assay, 10 min; Potency, µM (highest dose often 107 µM), hits mostly inhibitors; 0.53% of 400,000 active; AID 588579
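Inhibition of 10 nM Pol kappa is measured by a fluorescent read-out at 0 and 10 min following addition of 50 nM substrate (final), with a 15-min room-temperature compound preincubation.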
POLI inh: DNA polymerase iota (human) inhibition. Q9UNA4. Pol iota fluorescent replication assay, 10 min. Potency, µM (top dose mostly 115 µM), most hits filed as inhibitors. 1% of 390,000 active. AID 588590
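Fluorescent replication assay read twice, at 0 min and 10 min after adding 50 nM (final) substrate. Enzyme (10 nM) and compounds were first incubated 15 min at room temperature; enzyme-free buffer wells were negative controls.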
POLB inh: inhibitors of human DNA polymerase beta | P06746 | Pol beta primer extension/strand displacement, fluorescence kinetic | Potency, µM (highest dose often 114 µM), usual class: inhibitors | 1.3% of 340,000 active | AID 485314
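10 nM enzyme + cpd, 15 min RT; start with substrate 50 nM final; read 0 min and after 10 min RT. Corrected, normalized data; 4-parameter Hill curve fit.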
WRN inhibitor: WRN helicase (human) inhibition; WRN helicase unwinding, fluorescent forked duplex, kinetic; 0.46% of 360,000 active; Potency, µM (top dose mostly 114 µM), usual class: inhibitors; AID 651768; also: nearly all actives have a fitted effect of over 55% in size
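Fluorescence dequenching readout, ex 525 nm/em 598 nm, kinetic mode: forked duplex DNA (100 nM final) with adjacent fluorophore and quencher unwound by WRN (20 nM final) with 2 mM ATP. Compound preincubation 15 min, room temperature.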
Hits are given with their value; – = inactive; ? = inconclusive; · = not tested or not shown; [ ] = remark or other dose. This is a sample that favours compounds with a hit; in the whole collection about 2.8% have one here. Unless noted, calls follow the shape of the dose curve; as a rule, active = well fitted curve in the direction sought with a large enough effect; inconclusive = small, poorly fitted or top-dose-only effect, or another doubt; inactive = no such curve, though single readings can be large; an effect the other way counts as inactive or inconclusive.

SMILES | PI5P4Ka inh | Pol eta inh | Pol kappa inh | POLI inh | POLB inh | WRN inhibitor
CCOc1ccccc1C(=O)NCC(=O)OCC(=O)c1ccc2c(c1)OCCO2 | – | – | – | ? | 71µM | –
CC(=O)c1cccc(CN2CCCC(C(=O)Nc3ccc(-c4ccco4)cc3)C2)c1 (stereo unspecified) | – | ? | – | 44.7µM | – | –
N=C1SC(c2ccccc2)C(=O)N1c1ncc(Cc2ccccc2Cl)s1 (stereo unspecified) | ? | ? | ? | ? | 18µM | ?
Cc1nc2scc(-c3ccccc3)c2c(=O)n1N=C1C=CC(=O)C=C1 | -101.4 | – | – | ? | – | ?
O=C(O)C1C(c2ccccc2)C(C(=O)OCc2ccco2)C1c1ccccc1 (stereo unspecified) | · | 79µM | – | ? | ? | –
O=C(Cc1ccc(S(=O)(=O)N2CCCC2)s1)N1CCOCC1 | – | ? | – | ? | 45µM | –
O=C(O)c1ccc(S(=O)(=O)N2CCC(n3nnc4cc(C(F)(F)F)ccc43)CC2)cc1 | – | – | – | – | – | –
CCc1ccc(N2CC(C)Cn3c2nc2c3c(=O)n(CC(=O)O)c(=O)n2C)cc1 (stereo unspecified) | · | – | – | – | – | ·
COc1ccc(N/C=C2/Sc3ccccc3NC2=O)cc1 | -55 | – | – | – | – | –
CCOC(=O)N1CCC(N2Cc3cccc(C(=O)NCc4ccc(OC)cc4)c3C2=O)CC1 | · | · | · | · | 15.8µM | ·
O=C(N/N=C/c1c[nH]c2ccccc12)c1cc(Cl)ccc1O | -55 | – | – | – | – | –
COc1cccc2cc(C(=O)Oc3ccccc3)c(=O)oc12 | – | ? | – | – | 89.1µM | –
C[C@H](NC(=O)[C@@H]1CCCN1C(=O)[C@@H]1CCCN1C(=O)OC(C)(C)C)c1ccccc1 | – | · | · | · | · | –
Nc1ncc(Br)cc1N=Cc1ccccc1 | – | – | – | 10µM | 40µM | ?
O=C(NCC1(N2CCCCC2)CCCCC1)C1CC(=O)N(c2ccc3c(c2)OCCO3)C1 (stereo unspecified) | – | – | – | – | – | –
Cc1ccc(S(=O)(=O)N2CCCCC2)cc1NC(=O)CCc1nc2ccccc2c(=O)[nH]1 | ? | 28.2µM | – | ? | · | –
CCN(CC(=O)Nc1c(F)cccc1F)C(=O)c1ccc(C(=O)c2ccccc2)cc1 | – | – | – | – | · | –
Cc1ccc2occ(/C=N/O)c(=O)c2c1 | – | – | – | ? | – | –
COc1cc(OC)c(Nc2ncnc3onc(-c4cccc(Cl)c4)c23)cc1Cl | · | – | – | – | – | ·
O=C(OCc1ccc([N+](=O)[O-])cc1)C1CC(=O)N(CCc2ccccc2)C1 (stereo unspecified) | – | – | – | – | · | –
COc1cc(C(c2c(C)[nH][nH]c2=O)c2c(C)[nH][nH]c2=O)cc([N+](=O)[O-])c1O | -60 | – | – | ? | – | –
O=C(O)C1CC=CC2CCN(C3CC3)C(=O)C21 (stereo unspecified) | · | · | – | – | · | ·
COC(=O)C1=C(C)N(Cc2ccco2)C(=O)C1 | – | 13µM | 45µM | 11µM | – | –
CN1CCc2c(sc(NC(=O)CSc3ccccc3)c2-c2nc3ccccc3s2)C1 | · | – | – | – | – | ·
CCOc1ccc(Cn2nnc(C(=O)NCCc3ccccc3)c2N)cc1 | – | – | – | – | – | –
SMILES | PI5P4Ka inh | Pol eta inh | Pol kappa inh | POLI inh | POLB inh | WRN inhibitor
O=C1/C(=C\c2ccccn2)SC(=S)N1Nc1ncc(C(F)(F)F)cc1Cl | · | – | – | – | – | –
Nc1c(S(=O)(=O)O)cc(Nc2ccc(Nc3nc(Cl)nc(Nc4ccc(S(=O)(=O)O)cc4)n3)c(S(=O)(=O)O)c2)c2c1C(=O)c1ccccc1C2=O | · | 0.63µM | 2.7µM | 1.6µM | 1.1µM | ·
COc1cc(C2c3c(oc4ccccc4c3=O)C(=O)N2c2nccs2)ccc1O (stereo unspecified) | – | 79µM | – | – | – | –[11.6 µM]
Cc1nnc2ccc(-c3ccc(NS(=O)(=O)c4ccccc4)cc3)nn12 | – | ? | – | – | · | –
Cc1ccc(S(=O)(=O)Cc2ccc(C(=O)NCc3ccc4c(c3)OCO4)o2)cc1 | · | – | ? | ? | 5.62µM | –
CCOc1ccc(N2CSC3=C(C#N)C(c4ccco4)CC(=O)N3C2)cc1 (stereo unspecified) | · | – | – | – | 25.1µM | –
CCC(Nc1ccc(-c2nc(-c3cccnc3)no2)cc1[N+](=O)[O-])c1ccccc1 (stereo unspecified) | · | – | – | – | – | ·
COc1ccc2c(N)c(C(=O)NN)[nH]c2c1 | ? | – | – | – | – | ?
Cc1nnc(-c2cccc(Br)c2)c2cn(-c3ccccc3)nc12 | · | – | – | – | – | –
CCOc1ccc(CCNC(=O)Cn2c(=O)c3cccn3c3cccnc32)cc1 | – | – | – | – | 100µM | –
CN(C)c1ccc(C(=O)Oc2cc(O/N=[N+](\[O-])N(C)C)c([N+](=O)[O-])cc2[N+](=O)[O-])cc1 | · | · | – | – | · | ·
